# Calls of active or inactive are those of the source.
# Experiments:
# [1] = binders of probe aFSTL3 on microarray, primary screen, stem cell growth factor project, biochemical, small-molecule microarray, fluorescence 635/667 (AID 1064); settings: higher = more signal;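 note: measures binding of the biotinylated anti-FSTL3 antibody to printed compounds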
# [2] = binders from COS7 lysate, DM2A8 probe, primary screen, torsin A project, cell lysate, small-molecule microarray, fluorescence 635/667 (AID 1065); settings: higher = more signal, COS7 lysate expressing mutant human TOR1A
# [3] = binders of probe aFGF2 on microarray, primary screen, stem cell growth factor project, biochemical, small-molecule microarray, fluorescence 635/667 (AID 1067); settings: higher = more signal;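 note: measures binding of biotinylated aFGF2 protein to printed compounds on slides; z-score merges feature fluorescence and signal-to-noise across triplicate slides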
# [4] = binders of probe aFGF10 on microarray, primary screen, stem cell growth factor project, biochemical, small-molecule microarray, fluorescence 635/667 (AID 1071); settings: higher = more signal;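 note: score merges 667 nm spot intensity and signal to noise from triplicate slides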
# [5] = molecular target: Neurogenic locus notch homolog protein 2 (Homo sapiens) (UniProt Q04721); test: Notch2 binders on small-molecule microarrays, primary screen, biochemical, small-molecule microarray, 635 nm fluorescence, stem cell growth factors (AID 1073); settings: Notch2 binding, higher = more signal
# Neurogenic locus notch homolog protein 2 (Homo sapiens), sequence (Q04721 whole entry, looked up, canonical isoform): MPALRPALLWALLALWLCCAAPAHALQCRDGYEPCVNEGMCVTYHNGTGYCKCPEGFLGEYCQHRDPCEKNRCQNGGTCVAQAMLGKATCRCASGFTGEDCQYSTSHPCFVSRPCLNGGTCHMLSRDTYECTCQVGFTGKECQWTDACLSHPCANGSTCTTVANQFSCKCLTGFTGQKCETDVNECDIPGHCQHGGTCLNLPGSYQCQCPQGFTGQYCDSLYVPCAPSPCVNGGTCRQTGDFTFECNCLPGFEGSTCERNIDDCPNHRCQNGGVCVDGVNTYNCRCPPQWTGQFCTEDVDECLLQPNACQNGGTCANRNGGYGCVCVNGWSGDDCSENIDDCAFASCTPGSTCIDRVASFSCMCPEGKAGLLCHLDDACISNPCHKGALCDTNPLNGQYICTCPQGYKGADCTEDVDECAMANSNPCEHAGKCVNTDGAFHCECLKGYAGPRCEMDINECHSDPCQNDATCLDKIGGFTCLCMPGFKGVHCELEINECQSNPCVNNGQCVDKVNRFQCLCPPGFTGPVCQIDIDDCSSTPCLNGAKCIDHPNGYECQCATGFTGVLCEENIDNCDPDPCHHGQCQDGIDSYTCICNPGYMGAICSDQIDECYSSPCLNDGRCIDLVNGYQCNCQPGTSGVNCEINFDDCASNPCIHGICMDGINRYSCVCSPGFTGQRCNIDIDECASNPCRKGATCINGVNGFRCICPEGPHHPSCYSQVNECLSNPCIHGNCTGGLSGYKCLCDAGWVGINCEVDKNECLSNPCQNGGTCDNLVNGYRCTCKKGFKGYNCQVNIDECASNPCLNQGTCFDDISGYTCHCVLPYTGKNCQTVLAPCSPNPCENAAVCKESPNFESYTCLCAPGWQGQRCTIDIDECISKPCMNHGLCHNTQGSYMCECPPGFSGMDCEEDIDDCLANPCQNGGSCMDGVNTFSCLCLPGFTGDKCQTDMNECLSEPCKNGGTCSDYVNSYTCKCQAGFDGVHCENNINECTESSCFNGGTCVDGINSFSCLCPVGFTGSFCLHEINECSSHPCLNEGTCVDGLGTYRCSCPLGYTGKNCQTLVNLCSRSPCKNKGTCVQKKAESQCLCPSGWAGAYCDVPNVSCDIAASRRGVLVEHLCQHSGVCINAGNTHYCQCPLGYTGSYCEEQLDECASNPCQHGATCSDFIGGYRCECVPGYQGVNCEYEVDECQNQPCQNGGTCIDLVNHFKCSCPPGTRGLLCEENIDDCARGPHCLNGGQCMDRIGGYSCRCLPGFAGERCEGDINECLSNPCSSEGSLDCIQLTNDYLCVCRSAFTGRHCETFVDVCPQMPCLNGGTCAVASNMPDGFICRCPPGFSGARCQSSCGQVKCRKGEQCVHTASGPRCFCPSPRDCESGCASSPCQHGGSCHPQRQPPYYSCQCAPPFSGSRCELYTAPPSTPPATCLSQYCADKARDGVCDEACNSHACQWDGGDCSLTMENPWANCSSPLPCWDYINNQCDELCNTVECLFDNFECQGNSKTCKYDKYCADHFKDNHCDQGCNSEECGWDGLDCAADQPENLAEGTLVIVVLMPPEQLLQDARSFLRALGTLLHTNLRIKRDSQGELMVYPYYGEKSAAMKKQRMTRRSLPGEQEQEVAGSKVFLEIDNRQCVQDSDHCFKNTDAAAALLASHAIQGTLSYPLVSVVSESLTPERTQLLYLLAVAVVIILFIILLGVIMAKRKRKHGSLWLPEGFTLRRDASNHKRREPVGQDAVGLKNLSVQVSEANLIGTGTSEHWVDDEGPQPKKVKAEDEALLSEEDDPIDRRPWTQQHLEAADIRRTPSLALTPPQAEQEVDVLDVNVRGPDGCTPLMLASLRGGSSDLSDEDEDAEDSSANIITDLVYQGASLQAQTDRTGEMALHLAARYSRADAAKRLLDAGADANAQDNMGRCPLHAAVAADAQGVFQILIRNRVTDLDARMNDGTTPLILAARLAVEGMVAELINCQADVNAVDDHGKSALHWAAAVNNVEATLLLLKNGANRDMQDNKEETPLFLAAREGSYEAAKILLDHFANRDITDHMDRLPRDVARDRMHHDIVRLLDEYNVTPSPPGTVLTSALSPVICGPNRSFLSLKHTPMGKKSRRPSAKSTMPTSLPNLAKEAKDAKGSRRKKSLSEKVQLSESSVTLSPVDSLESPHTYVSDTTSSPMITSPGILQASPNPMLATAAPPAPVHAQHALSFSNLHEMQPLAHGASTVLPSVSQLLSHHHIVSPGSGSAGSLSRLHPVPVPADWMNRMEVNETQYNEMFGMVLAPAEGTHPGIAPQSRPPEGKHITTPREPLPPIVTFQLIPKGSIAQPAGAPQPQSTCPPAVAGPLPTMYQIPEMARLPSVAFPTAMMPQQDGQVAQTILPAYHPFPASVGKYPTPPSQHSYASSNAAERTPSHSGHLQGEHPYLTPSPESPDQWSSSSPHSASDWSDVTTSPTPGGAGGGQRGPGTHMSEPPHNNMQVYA
# [6] = molecular target: Pro-neuregulin-1, membrane-bound isoform (Homo sapiens) (UniProt Q02297); test: NRG1 binders on small-molecule microarrays, primary screen, psychiatric disease protein project, biochemical, small-molecule microarray, fluorescence 635/667 (AID 1075); settings: NRG1 binding, 635 nm fluorescence, higher = more signal;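 note: score combines 667 nm spot fluorescence with signal to noise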
# Pro-neuregulin-1, membrane-bound isoform (Homo sapiens), sequence (Q02297 whole entry, looked up, the tested form may be a part, canonical isoform): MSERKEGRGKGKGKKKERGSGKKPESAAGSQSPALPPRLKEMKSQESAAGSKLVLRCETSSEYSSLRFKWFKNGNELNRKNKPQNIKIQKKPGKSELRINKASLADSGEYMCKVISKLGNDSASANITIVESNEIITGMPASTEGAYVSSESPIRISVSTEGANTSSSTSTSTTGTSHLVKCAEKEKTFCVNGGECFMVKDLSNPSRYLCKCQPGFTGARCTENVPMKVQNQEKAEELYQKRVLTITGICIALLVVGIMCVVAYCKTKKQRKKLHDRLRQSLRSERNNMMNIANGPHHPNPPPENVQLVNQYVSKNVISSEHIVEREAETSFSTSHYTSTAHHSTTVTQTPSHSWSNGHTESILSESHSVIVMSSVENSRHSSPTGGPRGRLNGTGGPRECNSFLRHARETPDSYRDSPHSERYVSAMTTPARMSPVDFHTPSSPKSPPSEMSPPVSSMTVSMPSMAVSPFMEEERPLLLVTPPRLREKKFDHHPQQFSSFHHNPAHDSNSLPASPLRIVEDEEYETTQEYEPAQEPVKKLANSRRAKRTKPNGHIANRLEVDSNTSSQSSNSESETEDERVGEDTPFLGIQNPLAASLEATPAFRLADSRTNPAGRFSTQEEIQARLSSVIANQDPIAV
# [7] = tested on: Neuregulin-1 EGF-like domain; test: binders of neuregulin-1 EGF-like domain, primary screen, biochemical, small-molecule microarray, 635 nm fluorescence (AID 1081); settings: small-molecule microarray binding, higher = more signal;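 note: binding of the protein to compounds printed on small-molecule microarray slides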
# [8] = FRG1 promoter luciferase signal modulators, primary screen, FRG1 inhibition for FSHD, cell-based, C2C12 myotubes, firefly/Renilla luciferase, luminescence (AID 1084); settings: higher = more signal, called active from +8 up or from −8 down
# [9] = binders of probe aFST on microarray, primary screen, stem cell growth factor project, biochemical, small-molecule microarray, fluorescence 635/667 (AID 1086); settings: higher = more signal;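 note: score merges 667 nm fluorescence with signal-to-noise of each printed compound spot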
# [10] = binders of probe aHhip on microarray, primary screen, stem cell growth factor project, biochemical, small-molecule microarray, fluorescence 635/667 (AID 1087); settings: higher = more signal;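 note: score merges spot fluorescence at 667nm with spot signal to noise ratio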
# [11] = tested on: PRMT1 (protein arginine N-methyltransferase 1); test: PRMT1 binders on small-molecule microarrays, primary screen, biochemical, small-molecule microarray, 635 nm fluorescence (AID 1088); settings: small-molecule microarray binding, higher = more signal;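 note: binding of Prmt1 protein to compounds spotted on small-molecule microarray slides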
# [12] = yeast growth modulation, basal conditions, primary screen, YJM789 clinical isolate, OD600, 24 h (AID 1089);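 note: growth of clinical yeast isolate S. cerevisiae YJM 789 seeded 1000 cells per well; test concentration not given here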; settings: S. cerevisiae YJM789 growth, higher = more signal, called active from +8 up or from −8 down
# [13] = fission yeast growth modulation, primary screen, strain 972, OD600, 24 h, no modulator (AID 1090);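 note: basal condition with compound alone and no growth modifier present; test concentration not given here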; settings: S. pombe 972 growth, higher = more signal, called active from +8 up or from −8 down
# [14] = S. cerevisiae growth modulation with rapamycin, primary screen, strain BY4716, OD600, 96 h (AID 1091); settings: higher = more signal, called active from +8 up or from −8 down; note: test concentration not given here
# [15] = molecular target: Torsin-1A-interacting protein 2 (Homo sapiens) (UniProt Q8NFQ8); test: LULL1 binders on small-molecule microarray, primary screen, cell lysate, human LULL1 lysate, 635/667 nm fluorescence (AID 1092); settings: hLULL1 lysate binding, 635 nm fluorescence, higher = more signal;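 note: probe is lysate of COS7 cells overexpressing human LULL1; score merges per-feature 667 nm fluorescence with signal-to-noise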
# Torsin-1A-interacting protein 2 (Homo sapiens), sequence (Q8NFQ8 whole entry, looked up): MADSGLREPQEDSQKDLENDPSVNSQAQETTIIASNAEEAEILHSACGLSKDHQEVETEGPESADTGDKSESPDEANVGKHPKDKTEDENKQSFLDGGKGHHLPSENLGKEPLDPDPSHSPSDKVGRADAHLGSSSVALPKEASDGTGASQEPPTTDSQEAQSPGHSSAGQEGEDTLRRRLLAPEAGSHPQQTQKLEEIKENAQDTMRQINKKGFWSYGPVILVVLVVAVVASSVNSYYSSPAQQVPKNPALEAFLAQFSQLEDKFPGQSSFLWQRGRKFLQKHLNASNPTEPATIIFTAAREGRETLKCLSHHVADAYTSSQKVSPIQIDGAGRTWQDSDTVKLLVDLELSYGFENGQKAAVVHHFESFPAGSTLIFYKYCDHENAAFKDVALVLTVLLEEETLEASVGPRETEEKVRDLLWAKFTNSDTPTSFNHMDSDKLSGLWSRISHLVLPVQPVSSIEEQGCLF
# [16] = E. coli growth modulation, two-sided OD650, primary screen, E. coli filamentation project, strain DRC41, 24 h (AID 1093); settings: OD650, 24 h, higher = more signal, called active from +8 up or from −8 down;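 note: MC1000 strain lacking acrAB efflux and sulA so SOS filamentation is blocked; test concentration not given here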
# [17] = small-molecule microarray binders of probe aLefty2, primary screen, biochemical, biotinylated probe, 635/667 nm fluorescence (AID 1094); settings: higher = more signal;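 note: score merges spot fluorescence near 667 nm with spot signal-to-noise ratio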
# [18] = tested on: Noggin (protein binding on small-molecule microarray); test: Noggin binders on small-molecule microarray, primary screen, biochemical, 635/667 nm fluorescence (AID 1095); settings: 635 nm fluorescence, higher = more signal;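 note: score merges 667 nm feature fluorescence with signal to noise over triplicate slides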
# [19] = molecular target: Neurogenic locus notch homolog protein 3 (Homo sapiens) (UniProt Q9UM47); test: NOTCH3 binders on small-molecule microarray, primary screen, biochemical, 635/667 nm fluorescence (AID 1096); settings: NOTCH3 binding, 635 nm fluorescence, higher = more signal
# [20] = small-molecule microarray binders of probe aEGFR, primary screen, biochemical, biotinylated probe, 635/667 nm fluorescence (AID 1097); settings: higher = more signal;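 note: probe is a biotinylated anti-EGFR antibody binding compounds printed on slides; score combines fluorescence near 667 nm and signal to noise of each spot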
Structure (SMILES),composite z-score [1],composite z-score [2],composite z-score [3],composite z-score [4],composite z-score [5],composite z-score [6],composite z-score [7],z-score [8],composite z-score [9],composite z-score [10],composite z-score [11],z-score [12],z-score [13],z-score [14],composite z-score [15],z-score [16],composite z-score [17],composite z-score [18],composite z-score [19],composite z-score [20]
COc1ccc(O[C@H]2C=C[C@@H](c3ccccc3)O[C@@H]2CON=C(C)CCN2CCCc3nc(C)c(C)cc32)cc1,-0.353,0.0823,-0.0812,0.076,0.476,0.626,0.954,-0.303 (inactive),0.698,-0.0328,1.42,-0.571 (inactive),-0.739 (inactive),-0.706 (inactive),1.56,0.766 (inactive),-0.0511,0.485,1.02,-0.0531
CCO[C@H](c1cc(OC)cc([N+](=O)[O-])c1OC)[C@H](C)[C@@H](OC)[C@H](C)C=CCC(=O)OC,0.0456,0.32,-0.0241,-0.105,0.174,0.339,0.66,-0.0602 (inactive),0.414,-0.317,0.836,0.443 (inactive),-0.463 (inactive),-0.604 (inactive),0.945,-0.466 (inactive),0.0632,-0.0645,1.06,-0.0069
COC(=O)CC=C[C@@H](C)[C@@H](C=NOC(C)CN1CCCCc2nc(C)c(C)cc21)NS(=O)(=O)c1ccc(C)cc1 (stereo not given in full),0.061,0.751,-0.0422,0.471,0.318,-0.279,-0.776,0.511 (inactive),0.38,0.0735,0.63,-1.12 (inactive),0.22 (inactive),0.121 (inactive),-0.137,0.86 (inactive),0.0768,0.52,0.265,-0.0836
COc1ccc(COC(=O)NN=C2C[C@@H](O)[C@@H](O)[C@@H]3[C@@H]4C(=O)N(Cc5ccccc5)C(=O)[C@@H]4CC[C@@H]23)cc1,-0.512,-0.0209,-0.0286,0.291,0.383,-0.271,-0.214,0.364 (inactive),0.268,0.0183,0.166,0.712 (inactive),0.304 (inactive),-0.0766 (inactive),0.105,0.555 (inactive),-0.0873,0.123,0.724,-0.0868
O=C1C[C@@H](O)[C@@H](O)[C@@H]2[C@@H]3C(=O)N(c4ccc(F)cc4F)C(=O)[C@@H]3CC[C@H]12,-0.517,0.248,-0.1,0.648,0.601,0.0794,0.354,-0.536 (inactive),0.201,0.0373,0.599,-0.175 (inactive),-0.177 (inactive),-0.147 (inactive),0.734,0.124 (inactive),-0.0782,0.43,0.6,-0.0695
CC(C)=NOC(C)CN1CCCc2nc(C)c(C)cc21 (stereo not given),-0.39,-0.184,-0.0408,0.897,0.652,0.702,0.61,0.833 (inactive),0.17,-0.201,1.58,0.777 (inactive),0.516 (inactive),0.347 (inactive),1.31,-0.196 (inactive),0.406,0.674,1.07,0.0287
CCOC(=O)NN=C1C[C@@H](O)[C@@H](O)[C@@H]2[C@@H]3C(=O)N(CC)C(=O)[C@@H]3CC[C@H]12,-0.431,0.36,-0.1,0.389,0.384,-0.313,0.539,-0.323 (inactive),0.007,-0.153,-0.0481,0.213 (inactive),0.324 (inactive),0.71 (inactive),0.458,0.312 (inactive),-0.25,0.583,-0.387,-0.034
C#CCCCON=C1C[C@@H](O)[C@@H](O)[C@@H]2[C@@H]3C(=O)N(C[C@@H]4CCCO4)C(=O)[C@@H]3CC[C@@H]12,-0.499,0.153,-0.0909,0.691,0.922,0.404,0.275,0.737 (inactive),-0.0371,0.0373,0.345,-0.281 (inactive),0.504 (inactive),-0.747 (inactive),0.379,0.133 (inactive),-0.119,0.595,0.752,-0.0436
CCOC(=O)CCN1C(=O)[C@H]2[C@H]3[C@H](O)[C@H](O)CC(=NNC(=O)OCC)[C@H]3CC[C@H]2C1=O,-0.264,0.345,-0.162,-0.188,-0.752,0.189,0.54,0.115 (inactive),0.0166,-0.0237,0.0158,0.654 (inactive),-1.45 (inactive),0.305 (inactive),0.0756,-0.637 (inactive),-0.139,0.412,-0.818,-0.12
O=C(NN=C1C[C@@H](O)[C@@H](O)[C@@H]2[C@@H]3C(=O)N(c4ccc(F)cc4F)C(=O)[C@@H]3CC[C@H]12)OCc1ccccc1,0.0775,1.04,-0.152,-0.0134,0.194,1.47,-0.0123,-0.823 (inactive),0.991,0.0854,0.695,-0.0025 (inactive),-2.08 (inactive),-1.69 (inactive),1.88,0.782 (inactive),-0.0309,0.128,0.827,0.0443

# — PubChem BioAssay
